Data reported in PubChem BioAssay (NCI).
About 83,000 compounds went through this panel and 20% of them were active in at least one assay; those are over-represented in the sample as a whole.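 Negative percent growth values reflect cell death: -40 means 40% of the cells present at the start died, and -100 means all died.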 Unmarked numbers belong to inactive results. Calls of active or inactive are those of the source. How the source made its calls: active means growth percent below 10; inactive means the rest.

The compounds below were run on HL-60(TB) leukemia (assay: NCI-60 one-dose screen, 48 h (100 = growth as untreated, 0 = no growth, -100 = all killed)). Conditions: 10 µM unless noted.

Row | Structure (SMILES) | growth
1 | COc1ccc(-c2ccccc2)cc1-c1c(Nc2cc(Cl)cc(Cl)c2O)c(=O)c1=O | -29.8% (active)
2 | O=C1NC(=S)NC(=O)C1=Cc1cn(Cc2cn(Cc3cccc4ccccc34)nn2)c2ccccc12 | 106%
3 | Cc1nn(-c2ccccc2)nc1C(=O)Nc1ccccc1C(=O)NCC1CC1 | 95.8%
4 | CC(=O)N1CCN(CCNC(=O)n2cc(-c3ccncc3)c(-c3cc(O)cc(Cl)c3)n2)CC1 | 59.9%
5 | N#CC(I)CS(=O)(=O)c1ccccc1 (stereo not given) | 99%
6 | C[C@@H]1C[C@H](N)C[C@H](c2ccncc2NC(=O)c2ccc(F)c(-c3c(F)cccc3F)n2)C1 | -0.14% (active)
7 | COc1cc(-c2nc3ccccc3s2)ccc1OCc1nc2n(n1)S(=O)(=O)c1ccccc1N2C | 79.2%
8 | CCOC(=O)C1=C(CCl)NC(=O)NC1c1ccc2c(c1)OCO2 (stereo not given) | 56.9%
9 | CCN1CCN(c2cc(C)c3cc(NC(=O)c4ccc(OC)c(OC)c4)ccc3n2)CC1 | 1.42% (active)
10 | NC1=NN(O)C2=CC([N+](=O)[O-])C=CC2=N1 (stereo not given) | 103%
11 | CC1(C)N=C(N)N=C(N)N1c1cccc(CCc2ccccc2)c1 | 32.4%
12 | COC(=O)/C=C1\S/C(=N\Nc2ccc([N+](=O)[O-])cc2[N+](=O)[O-])N(C2CCCCC2)C1=O | 8.63% (active)
13 | COc1cc(/C(C#N)=C/c2nc3c(N4CCOCC4)nc(Cl)nc3n2C)cc(OC)c1OC | -29% (active)
14 | O=C(CSc1nc2ccc([N+](=O)[O-])cc2[nH]1)Nc1cccc([N+](=O)[O-])c1 | 57.5%
15 | COC(=O)/C=C1/SC(N2N=C(c3cccs3)CC2c2ccc(F)cc2)=NC1=O (stereo not given) | -7.95% (active)
16 | COc1ccc2c(c1)C(=O)/C(=C/c1cccc(OCC(=O)c3ccccc3)c1)CC2 | 46.5%
17 | O=S(=O)(NCCNc1nccc(-c2c(-c3ccc(O)cc3)nc3sccn23)n1)c1cccc2ccccc12 | 90.3%
18 | N=C(N)c1ccc(-c2ccc(-c3cc(Cl)cc(Cl)c3)o2)nc1 | -74.7% (active)
19 | N=C1S/C(=C/c2ccc(-c3ccc4c(c3)C(=O)NC4=O)o2)C(=O)N1c1ccc(Br)cc1 | 50.5%
20 | CCCN=C1NC(=O)/C(=C/c2nc(-c3ccc(OC)cc3)n3ccccc23)S1 | 79.8%

Row | Structure (SMILES) | growth
21 | CCN(CC)CC(O)CNc1ccnc2cc(Cl)c(Cl)cc12 (stereo not given) | 92.2%
22 | CCOC(=O)c1c2c(cn1Cc1ccccc1)-c1oncc1CC2 | 98.6%
23 | CCCCCCCCCCCCSC1=C(Cl)C(=O)C(OC)=C(OC)C1=O | -46.2% (active)
24 | Nc1nc2c(c3ncccc13)C(c1cccc(Cl)c1)Cc1ncccc1-2 (stereo not given) | -6.22% (active)
25 | COC(=O)[C@H](CSC)N(C)C(=O)[C@@H]1CSSC[C@@H](NC(=O)c2nc3ccccc3cc2O)C(=O)NCC(=O)N1C | 0.567% (active)
26 | CCN1C(=O)N(CC)C2Nn3c(s/c(=C\c4ccccc4Br)c3=O)=NC21 (stereo not given) | -34.7% (active)
27 | Clc1cccc(Cl)c1Cn1c(-c2cncs2)nc2ccccc21 | 56.6%
28 | COc1ccc(S(=O)(=O)N2CCN(c3cc4c(cc3F)c(=O)c(C(=O)O)cn4C3CC3)CC2)c(OC)c1 | 87.1%
29 | Clc1nc(Cl)c2ncn(C/C=C\Cn3cnc4c(Cl)nc(Cl)nc43)c2n1 | -70.2% (active)
30 | Fc1ccc(Nc2nc(Nc3ccc(-c4nc5ccccc5[nH]4)cc3)c3cn[nH]c3n2)cc1 | 91.4%
31 | COc1ccc(-c2cc(-c3ccc(OC)c(OC)c3)nc(SCCCCCC(=O)NO)n2)cc1 | -9.93% (active)
32 | CC[C@H](C)[C@@H](C(=O)OC)n1cc(CNC(=O)[C@@H](Cc2ccccc2)NC(=O)OCc2ccccc2)nn1 | 104%
33 | COc1ccc2sc3c(NCCO)nc4ccccc4c3c(=O)c2c1 | 104%
34 | CC(O)CN(CC(C)O)N(CC(C)O)CC(C)O (stereo not given) | 102%
35 | COc1ccc(/C=C2\CN(C(=O)C(Cl)Cl)C/C(=C\c3ccc(OC)cc3)C2=O)cc1 | -11.9% (active)
36 | CC(=O)O.CN1[CH-]N(Cc2ccc(C#N)cc2)c2ccccc21.[Ag+] | 102%
37 | Cc1cc(N2CCOCC2)nc(N(CCCNc2ccnc3cc(Cl)ccc23)Cc2ccco2)n1 | -26.3% (active)
38 | O=C(CSc1nc2sc3c(c2c(=O)n1-c1ccc(Cl)cc1)CCCC3)Nc1nc(-c2cccc(Br)c2)cs1 | 101%
39 | COc1c(O[C@@H]2OC(CO)[C@H](O)[C@H](O)C2O)cc2oc3cc(O)c(CC=C(C)C)c(O)c3c(=O)c2c1CC=C(C)C (stereo not given in full) | 94.4%
40 | Cc1ccc(-c2cc3nc(-c4ccccc4)nc(C(Cl)Cl)n3n2)cc1 | 12.6%
